According to the supplement of paper PMC12645437, “Orthogonal IMiD-Degron Pairs Induce Selective Protein Degradation in Cells” (ACS Chemical Biology, 2025):
Whole data set: some 8,300 sequences, median “log2 fold change of degron read counts, EGFP-low vs EGFP+ sorted cells (limma voom), compound-induced degradation” near -1.1, cut for the highest 2% near 3.2. Many of the other results were omitted from the sample, so the highest values are more common in it than they were.

T1: CRBN, Q96SW2
T1 chain: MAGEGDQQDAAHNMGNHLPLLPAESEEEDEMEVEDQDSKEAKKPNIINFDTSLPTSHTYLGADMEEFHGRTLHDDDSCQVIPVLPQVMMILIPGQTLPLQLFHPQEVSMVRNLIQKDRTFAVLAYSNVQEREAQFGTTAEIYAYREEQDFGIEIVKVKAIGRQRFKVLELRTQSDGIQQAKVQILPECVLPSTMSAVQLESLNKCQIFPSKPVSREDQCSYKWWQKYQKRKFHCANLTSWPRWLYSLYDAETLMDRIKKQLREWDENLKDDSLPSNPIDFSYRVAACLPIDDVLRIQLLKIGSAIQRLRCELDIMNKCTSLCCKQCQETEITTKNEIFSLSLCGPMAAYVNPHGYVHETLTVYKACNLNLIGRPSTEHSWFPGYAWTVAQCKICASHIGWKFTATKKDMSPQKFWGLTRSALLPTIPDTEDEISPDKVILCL


Molecular target: T1, CRBN, Q96SW2
Assay: log2 fold change of degron read counts, EGFP-low vs EGFP+ sorted cells (limma voom), compound-induced degradation; higher = more compound-induced degradation of the degron-EGFP fusion; degrons are variants of IKZF1/3 zinc finger 2; compound dose not given here
Settings: Jurkat, 18 h
[1] = compound: compound 19 (5-tert-butyl-thalidomide)
[2] = compound: compound 22 (5-morpholino-thalidomide)
[3] = compound: compound 33 (diphenyl IMiD analogue)
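Further: pooled lentiviral library of zinc finger degron-EGFP fusions in mCherry-positive Jurkat cells, FACS-sorted after compound exposure, with degron abundance counted by next-generation sequencing.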

Sequence	log2 fold change of degron read counts [1]	log2 fold change of degron read counts [2]	log2 fold change of degron read counts [3]	log2 fold change of degron read counts (compound: thalidomide)
FWCNICGAGFTQKGNLLRHIKL [46F_47W_49N_50I_52G_53A_54G_55F_67L_, Q9UKT9]	1.8	1.84	0.64	-0.741
FTCDQCGAIFTQKGNLLRHIKL [46F_47T_49D_50Q_52G_53A_54I_55F_67L_, Q9UKT9]	-3.12	-2.8	-2.46	-2.63
LTCEICGFFCTQKGNLLRHIKL [46L_47T_49E_50I_52G_53F_54F_55C_67L_, Q9UKT9]	0.0809	0.0956	0.606	0.98
FFCNICGAKFTQKGNLLRHIKL [46F_47F_49N_50I_52G_53A_54K_55F_67L_, Q9UKT9]	1.77	1.78	0.0329	-0.6
FQCNVCGAGFTQKGNLLRHIKL [46F_47Q_49N_50V_52G_53A_54G_55F_67L_, Q9UKT9]	-0.572	-0.754	-0.58	1.66
FQCNQCGRQFTQKGNLLRHIKL [46F_47Q_49N_50Q_52G_53R_54Q_55F_67L_, Q9UKT9]	-3.25	-3.61	-3.19	-2.34
FKCDQCGAQFTQKGNLLRHIKL [46F_47K_49D_50Q_52G_53A_54Q_55F_67L_, Q9UKT9]	-2.9	-3.7	-3.4	-3.16
FECDQCGANFTQKGNLLRHIKL [46F_47E_49D_50Q_52G_53A_54N_55F_67L_, Q9UKT9]	-3.58	-4.58	-1.92	-1.86
FACEQCGAFFTQKGNLLRHIKL [46F_47A_49E_50Q_52G_53A_54F_55F_67L_, Q9UKT9]	-1.43	-2.96	-2.14	-2.45
FYCDVCGAQFTQKGNLLRHIKL [46F_47Y_49D_50V_52G_53A_54Q_55F_67L_, Q9UKT9]	2.41	3.24	1.63	-0.781
FVCDVCGAQFTQKGNLLRHIKL [46F_47V_49D_50V_52G_53A_54Q_55F_67L_, Q9UKT9]	-1.63	0.889	1.87	0.809
FECDVCGAQFTQKGNLLRHIKL [46F_47E_49D_50V_52G_53A_54Q_55F_67L_, Q9UKT9]	-2.41	-2.69	-1.62	-0.629
FQCDVCGAQFTQKGNLLRHIKL [46F_47Q_49D_50V_52G_53A_54Q_55F_67L_, Q9UKT9]	-1.59	0.635	0.642	2.41
FHCDVCGAQFTQKGNLLRHIKL [46F_47H_49D_50V_52G_53A_54Q_55F_67L_, Q9UKT9]	-0.281	0.385	-0.661	-1.69
FWCDVCGAQFTQKGNLLRHIKL [46F_47W_49D_50V_52G_53A_54Q_55F_67L_, Q9UKT9]	2.68	3.85	1.36	-0.531
FGCPQCGAFFTQKGNLLRHIKL [46F_47G_49P_50Q_52G_53A_54F_55F_67L_, Q9UKT9]	-0.126	-1.28	2.09	-1.62
FRCSVCGHMFTQKGNLLRHIKL [46F_47R_49S_50V_52G_53H_54M_55F_67L_, Q9UKT9]	-2.17	-2.3	-2.41	-2.23
FVCNVCGAWFTQKGNLLRHIKL [46F_47V_49N_50V_52G_53A_54W_55F_67L_, Q9UKT9]	-2.28	-1.99	-1.2	-1.25
LTCNQCGFLCTQKGNLLRHIKL [46L_47T_49N_50Q_52G_53F_54L_55C_67L_, Q9UKT9]	-2.17	-2.63	-2.25	-1.91
FACPVCGAGFTQKGNLLRHIKL [46F_47A_49P_50V_52G_53A_54G_55F_67L_, Q9UKT9]	3.42	1.04	0.678	0.677
FRCPVCGAGFTQKGNLLRHIKL [46F_47R_49P_50V_52G_53A_54G_55F_67L_, Q9UKT9]	2.32	1.95	2.25	1.72
FVCPVCGAGFTQKGNLLRHIKL [46F_47V_49P_50V_52G_53A_54G_55F_67L_, Q9UKT9]	0.554	2.67	1.71	2.79
FFCPVCGAGFTQKGNLLRHIKL [46F_47F_49P_50V_52G_53A_54G_55F_67L_, Q9UKT9]	3.15	2.03	1.8	0.528
FQCPVCGAGFTQKGNLLRHIKL [46F_47Q_49P_50V_52G_53A_54G_55F_67L_, Q9UKT9]	2.21	2.03	1.81	3.38
FCCPVCGAGFTQKGNLLRHIKL [46F_47C_49P_50V_52G_53A_54G_55F_67L_, Q9UKT9]	2.96	1.65	1.8	1.26
FHCPVCGAGFTQKGNLLRHIKL [46F_47H_49P_50V_52G_53A_54G_55F_67L_, Q9UKT9]	2.85	1.03	2.35	-0.326
FGCPVCGAGFTQKGNLLRHIKL [46F_47G_49P_50V_52G_53A_54G_55F_67L_, Q9UKT9]	3.26	1.13	2.32	0.332
FYCPVCGAGFTQKGNLLRHIKL [46F_47Y_49P_50V_52G_53A_54G_55F_67L_, Q9UKT9]	3.05	2.07	2.22	-0.0832
